Measurements reported in PubChem BioAssay (NCI).
This is part of a sample that, as a whole, favours compounds with a hit. Of some 83,000 tested, about 20% had one in any assay.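 Activity criterion: percent growth below 10, measured after cells in 96-well plates were exposed to a single compound concentration for 48 hours.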 Active and inactive are the calls of the source.

Key:
Test in all cases: NCI-60 one-dose screen, 48 h (100 = growth as untreated, 0 = no growth, -100 = all killed)
Settings in all cases: 10 µM
NCI-H460 lung = tested on: NCI-H460 lung
HOP-92 NSCLC = tested on: HOP-92 NSCLC
RXF 393 renal = tested on: RXF 393 renal
SNB-19 CNS = tested on: SNB-19 CNS
SK-MEL-5 melanoma = tested on: SK-MEL-5 melanoma
ACHN renal = tested on: ACHN renal
CCRF-CEM leukemia = tested on: CCRF-CEM leukemia
OVCAR-4 ovarian = tested on: OVCAR-4 ovarian
NCI/ADR-RES ovarian = tested on: NCI/ADR-RES ovarian
T-47D breast = tested on: T-47D breast
BT-549 breast = tested on: BT-549 breast
MDA-MB-435 melanoma = tested on: MDA-MB-435 melanoma
SW-620 colon = tested on: SW-620 colon
MCF7 breast = tested on: MCF7 breast
HCC-2998 colon = tested on: HCC-2998 colon
KM12 colon = tested on: KM12 colon
HCT-116 colon = tested on: HCT-116 colon
SR leukemia = tested on: SR leukemia

Measured: growth

Fc1ccc(/C=C/c2nc3ccccc3n3c(-c4ccc(Cl)cc4)nnc23)cc1
active: CCRF-CEM leukemia 0.524%
inactive: NCI-H460 lung 59.6% | HOP-92 NSCLC 67.6% | RXF 393 renal 58.8% | SNB-19 CNS 86.2% | SK-MEL-5 melanoma 76.5% | ACHN renal 47.5% | OVCAR-4 ovarian 69% | NCI/ADR-RES ovarian 70.4% | T-47D breast 60.9% | BT-549 breast 79.3% | MDA-MB-435 melanoma 78.4% | SW-620 colon 44.3% | MCF7 breast 12.9% | HCC-2998 colon 102% | KM12 colon 80.2%

COc1ccc(C2OC[C@@]3(C)C4CC[C@]5(C)C(CC=C6C7CC(C)(C)CC[C@]7(C(=O)O)CC[C@]65C)[C@@]4(C)C[C@@H](O)[C@@H]3O2)cc1 (stereo not given in full)
inactive: HOP-92 NSCLC 64.8% | RXF 393 renal 89% | SNB-19 CNS 90.9% | SK-MEL-5 melanoma 80.5% | CCRF-CEM leukemia 50.3% | NCI/ADR-RES ovarian 87.1% | T-47D breast 88.5% | BT-549 breast 82.4% | MDA-MB-435 melanoma 97% | SW-620 colon 69.9% | MCF7 breast 50.9% | HCT-116 colon 43.3% | HCC-2998 colon 101% | KM12 colon 54.4%

O=C(Nc1ccc(OCc2ccc(Cl)cc2)cc1)Nc1ccc(Cl)c(C(F)(F)F)c1
inactive: SNB-19 CNS 11% | ACHN renal 11.2% | MDA-MB-435 melanoma 14.2% | SW-620 colon 25.1% | KM12 colon 10.2%
active: NCI-H460 lung 7.92% | RXF 393 renal -21% | SK-MEL-5 melanoma -81.4% | SR leukemia 2.46% | NCI/ADR-RES ovarian 1.08% | T-47D breast 3.95% | BT-549 breast -17% | MCF7 breast 1.78% | HCC-2998 colon 3.51%

Nc1nnc(-c2c[nH]c3ncc(Br)cc23)c(-c2c[nH]c3ccc(Br)cc23)n1
active: RXF 393 renal -14.7% | SK-MEL-5 melanoma 9.81% | CCRF-CEM leukemia 5.14% | BT-549 breast 6.94%
inactive: HOP-92 NSCLC 28.4% | SNB-19 CNS 46.7% | NCI/ADR-RES ovarian 52.9% | T-47D breast 37.4% | MDA-MB-435 melanoma 22.4% | SW-620 colon 20.2% | HCT-116 colon 22.1% | HCC-2998 colon 75.7% | KM12 colon 37.5%

Cn1cc(-c2cc(N)n3nc(-c4cn(C)c5ccccc45)cc3n2)c2cc(F)ccc21
active: NCI-H460 lung -61.6% | HOP-92 NSCLC -78.4% | RXF 393 renal -76.3% | SK-MEL-5 melanoma -87.9% | ACHN renal -89.4% | CCRF-CEM leukemia -9.43% | SR leukemia 9.63% | OVCAR-4 ovarian -38.2% | NCI/ADR-RES ovarian -21.1% | T-47D breast -50.1% | BT-549 breast -69.9% | MDA-MB-435 melanoma -81.1% | SW-620 colon -54.4% | MCF7 breast -56.2% | HCT-116 colon -92.1% | HCC-2998 colon -80.5% | KM12 colon -69.1%

Cn1cc(-c2nnc(N)nc2-c2c[nH]c3ccc(F)cc23)c2cc(Br)cnc21
inactive: HOP-92 NSCLC 26.4% | RXF 393 renal 38.7% | SNB-19 CNS 58.3% | SK-MEL-5 melanoma 81.9% | CCRF-CEM leukemia 35.4% | NCI/ADR-RES ovarian 68.1% | T-47D breast 44.1% | BT-549 breast 51.1% | MDA-MB-435 melanoma 67.2% | SW-620 colon 68.5% | HCC-2998 colon 72.8% | KM12 colon 61.5%

Cc1ccc(-c2nc(C#N)c(S(=O)(=O)N3CCN(S(C)(=O)=O)CC3)o2)cc1
inactive: HOP-92 NSCLC 63.7% | SNB-19 CNS 93.9% | SK-MEL-5 melanoma 55.2% | NCI/ADR-RES ovarian 57.6% | BT-549 breast 58% | MDA-MB-435 melanoma 57.9% | HCC-2998 colon 92.9% | KM12 colon 92.5%
active: RXF 393 renal -35.2% | ACHN renal -97.9% | CCRF-CEM leukemia 7.57% | T-47D breast -52.4% | SW-620 colon -71.8% | MCF7 breast 5.73% | HCT-116 colon -74%

COc1ccc(NCc2cn(-c3ccc(C(=O)O)cc3)nc2-c2ccc(F)cc2)cc1C(F)(F)F
inactive: HOP-92 NSCLC 68.3% | RXF 393 renal 75.4% | SNB-19 CNS 39.3% | SK-MEL-5 melanoma 26.7% | ACHN renal 43.1% | CCRF-CEM leukemia 41.6% | OVCAR-4 ovarian 57.2% | NCI/ADR-RES ovarian 64.4% | T-47D breast 47.5% | BT-549 breast 33.2% | MDA-MB-435 melanoma 36.8% | SW-620 colon 60.1% | MCF7 breast 30.5% | HCT-116 colon 39.5% | HCC-2998 colon 51.7% | KM12 colon 24.1%

COc1cc(C2CC(c3ccc(Oc4ccc(Cl)cc4)cc3)=NN2c2nc(-c3ccc(Cl)cc3)c(C#N)c(N3CCOCC3)n2)cc(OC)c1OC (stereo not given)
inactive: RXF 393 renal 107% | SNB-19 CNS 102% | SK-MEL-5 melanoma 97.8% | ACHN renal 96.5% | CCRF-CEM leukemia 111% | OVCAR-4 ovarian 103% | NCI/ADR-RES ovarian 98.9% | T-47D breast 91.8% | BT-549 breast 116% | MDA-MB-435 melanoma 94.2% | SW-620 colon 101% | HCT-116 colon 106% | HCC-2998 colon 100% | KM12 colon 101%

Cn1cc(/C=C(/SS/C(=C/c2cn(C)c3cccc(C(=O)O)c23)C(=O)O)C(=O)O)c2c(C(=O)O)cccc21
inactive: RXF 393 renal 112% | SK-MEL-5 melanoma 100% | CCRF-CEM leukemia 106% | OVCAR-4 ovarian 99.6% | NCI/ADR-RES ovarian 93.4% | T-47D breast 101% | BT-549 breast 114% | MDA-MB-435 melanoma 98% | SW-620 colon 116% | HCC-2998 colon 99.8% | KM12 colon 103%

CCOc1ccc(/C=N/NC(=O)Cn2nc(Cc3ccc(OC)cc3)c3onc(C)c3c2=O)cc1
inactive: SK-MEL-5 melanoma 89.2% | ACHN renal 13.1% | CCRF-CEM leukemia 17.9% | OVCAR-4 ovarian 10.1% | NCI/ADR-RES ovarian 13.2% | T-47D breast 16.3% | BT-549 breast 23.7% | MDA-MB-435 melanoma 50.5% | SW-620 colon 23% | KM12 colon 47.9%
active: HOP-92 NSCLC -25.7% | RXF 393 renal -65.6% | HCC-2998 colon -11.5%

O=C1NC2C=CC=CC2/C1=C1/SC(=S)N(C2CC(=O)N(c3ccc(Br)cc3)C2=O)C1=O (stereo not given)
inactive: RXF 393 renal 109% | SK-MEL-5 melanoma 100% | CCRF-CEM leukemia 53.9% | SR leukemia 67.9% | OVCAR-4 ovarian 93.1% | NCI/ADR-RES ovarian 95.6% | T-47D breast 82.9% | BT-549 breast 101% | MDA-MB-435 melanoma 95.7% | SW-620 colon 93.4% | HCT-116 colon 103% | HCC-2998 colon 99.3% | KM12 colon 81.4%

O=C(c1ccc(Cl)cc1)C(c1c[nH]c2ccccc12)c1c[nH]c2ccccc12
active: HOP-92 NSCLC -15.7% | RXF 393 renal -82.1% | SK-MEL-5 melanoma -58.3% | ACHN renal -99.9% | CCRF-CEM leukemia 2.45% | SR leukemia -12.2% | T-47D breast -30.6% | BT-549 breast -38.2% | MDA-MB-435 melanoma -68.6% | SW-620 colon -52.6% | HCC-2998 colon -89.6% | KM12 colon -5.68%
inactive: NCI/ADR-RES ovarian 11%

Cn1cc(-c2cc3nc(-c4c[nH]c5ccccc45)cc(N)n3n2)c2cc(Cl)ccc21
active: HOP-92 NSCLC -81% | RXF 393 renal -82.7% | SK-MEL-5 melanoma -99% | CCRF-CEM leukemia -12.6% | NCI/ADR-RES ovarian -48.5% | T-47D breast -85.5% | BT-549 breast -90.4% | MDA-MB-435 melanoma -93.1% | SW-620 colon -61% | MCF7 breast -85.9% | HCT-116 colon -84.6% | HCC-2998 colon -84.1% | KM12 colon -82.2%

O=C(Nc1ccc(Oc2ncnc3scc(Nc4n[nH]c(=S)s4)c23)cc1)C1(C(=O)Nc2cccc(C(F)(F)F)c2)CC1
inactive: RXF 393 renal 118% | SNB-19 CNS 99.6% | SK-MEL-5 melanoma 95% | CCRF-CEM leukemia 111% | SR leukemia 85% | NCI/ADR-RES ovarian 104% | T-47D breast 86.7% | BT-549 breast 96.1% | MDA-MB-435 melanoma 105% | SW-620 colon 103% | MCF7 breast 23.3% | HCT-116 colon 99.7% | HCC-2998 colon 107%

COc1ccc(C2c3sc4ccc(C)cc4c3Oc3nc(N)nc(N)c32)cc1 (stereo not given)
active: MDA-MB-435 melanoma 9.83%
inactive: RXF 393 renal 64.8% | SK-MEL-5 melanoma 92.9% | ACHN renal 94.4% | CCRF-CEM leukemia 82.8% | SR leukemia 51.2% | NCI/ADR-RES ovarian 85.1% | T-47D breast 61.3% | BT-549 breast 84.5% | SW-620 colon 84.8% | MCF7 breast 53.8% | HCC-2998 colon 94% | KM12 colon 70.9%

O=C1NC(=S)S/C1=C\c1cn(-c2ccccc2)nc1-c1ccc([N+](=O)[O-])cc1
active: RXF 393 renal 3.42% | SK-MEL-5 melanoma -33.3% | T-47D breast 6.73% | BT-549 breast -16% | MDA-MB-435 melanoma 6.24% | MCF7 breast 6.25% | HCT-116 colon 5%
inactive: CCRF-CEM leukemia 18.5% | NCI/ADR-RES ovarian 13.6% | SW-620 colon 21.7% | HCC-2998 colon 22.4% | KM12 colon 24.4%

Cc1cc(N=C2NC(=O)/C(=C/c3cc(C(C)(C)C)c(O)c(C(C)(C)C)c3)S2)n[nH]1
active: RXF 393 renal -38.6% | SK-MEL-5 melanoma -72.8% | OVCAR-4 ovarian -42.7% | NCI/ADR-RES ovarian 5.91% | T-47D breast 3.32% | BT-549 breast -1.78% | MDA-MB-435 melanoma 4.96% | MCF7 breast 4.33% | HCT-116 colon 3.45%
inactive: CCRF-CEM leukemia 13% | SW-620 colon 15.3% | HCC-2998 colon 22.5% | KM12 colon 17.1%

Cn1cc(-c2nc(N)nnc2-c2c[nH]c3ccccc23)c2cc(Br)cnc21
active: RXF 393 renal 6.16% | SK-MEL-5 melanoma -81.3% | NCI/ADR-RES ovarian 3.11% | BT-549 breast -29.6% | MDA-MB-435 melanoma -25.2% | HCT-116 colon 7.04% | HCC-2998 colon -35%
inactive: ACHN renal 19.2% | CCRF-CEM leukemia 20.5% | T-47D breast 65.2% | SW-620 colon 24.7% | KM12 colon 13.1%

O=C(c1ccc(F)cc1)C(c1c[nH]c2ccccc12)c1c[nH]c2ccccc12
inactive: HOP-92 NSCLC 90.5% | RXF 393 renal 40.3% | SK-MEL-5 melanoma 89.8% | ACHN renal 39.4% | SR leukemia 10.5% | OVCAR-4 ovarian 55.9% | NCI/ADR-RES ovarian 54.7% | T-47D breast 63.9% | BT-549 breast 71.4% | MDA-MB-435 melanoma 58.4% | MCF7 breast 15.2% | HCC-2998 colon 82.9% | KM12 colon 70.3%
active: CCRF-CEM leukemia 3.4% | SW-620 colon 5.23%

O=[N+]([O-])c1cccc(-c2nnc3c(/C=C/c4ccccc4O)nc4ccccc4n23)c1
inactive: HOP-92 NSCLC 51.2% | RXF 393 renal 52.6% | SK-MEL-5 melanoma 19.6% | CCRF-CEM leukemia 47.5% | SR leukemia 51.8% | OVCAR-4 ovarian 68.4% | NCI/ADR-RES ovarian 57.5% | T-47D breast 26.3% | BT-549 breast 62.6% | MDA-MB-435 melanoma 40.7% | SW-620 colon 41.7% | HCC-2998 colon 53.8% | KM12 colon 37.5%
